Source: PubChem BioAssay
The source made the active and inactive calls. Unless noted, no rule for the calls is given here.

What was measured:
[1] = system: Wnt5a (protein binding on small-molecule microarray); test: small molecules binding Wnt5a protein – biophysical, small-molecule microarray, 635/667 nm fluorescence, primary screen (AID 1142); details: 635 nm fluorescence, higher = more signal;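 also: fluorescence read at 667 nm with signal to noise per printed feature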
[2] = ATP-based viability of Huh7 replicon cells – cell-based, CellTiter-Glo luminescence, basal, 48 h, cytotoxicity control for HCV replication inhibitor project, primary screen (AID 1143); details: higher = more signal, called active from +8 up or from −8 down;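 also: Huh7 hepatoma cells carrying a hepatitis C replication reporter with no stimulus; test concentration not given here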
[3] = Pseudomonas biofilm growth suppression – PAO1 strain, BacTiter-Glo luminescence, LB-PBS, primary screen (AID 1144); details: P. aeruginosa PAO1 biofilm, 12 h, higher = more signal
[4] = basal CRE-LacZ reporter activity in PC12 – cell-based, unstimulated, primary screen (AID 1145); details: no forskolin, luminescence, 4.5 h, higher = more signal, called active from +8 up or from −8 down
[5] = forskolin-driven CRE-LacZ activity in PC12 – cell-based, CRE-LacZ reporter, forskolin-stimulated, primary screen (AID 1146); details: luminescence, 4.5 h, higher = more signal, called active from +8 up or from −8 down;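 also: PC12 cells with 6xCRE LacZ reporter stimulated by forskolin 10 µM; beta-galactosidase reporter signal reflecting CREB driven transcription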
[6] = target: Streptavidin (Streptomyces avidinii) (UniProt P22629); test: compounds binding control protein streptavidin – biophysical, small-molecule microarray, 635/667 nm fluorescence, artefact control for SMM compound annotation, primary screen (AID 1147); details: higher = more signal;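 also: signal reflects streptavidin binding to arrayed compounds as a control protein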
Streptavidin (Streptomyces avidinii), sequence (P22629 whole entry, looked up): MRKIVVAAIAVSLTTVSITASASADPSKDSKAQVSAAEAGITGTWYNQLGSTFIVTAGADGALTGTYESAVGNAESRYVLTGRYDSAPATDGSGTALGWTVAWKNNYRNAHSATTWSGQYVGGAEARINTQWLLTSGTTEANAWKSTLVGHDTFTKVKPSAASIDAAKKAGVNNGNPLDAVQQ

[7] = probe aInhba binding on compound microarray – biochemical, small-molecule microarray, 635/667 nm fluorescence, primary screen (AID 1148); details: higher = more signal;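 also: score merges 667nm spot fluorescence with signal-to-noise for antibody binding to printed compounds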
Torsin-1A (Homo sapiens) [8] = target: Torsin-1A (Homo sapiens) (UniProt O14656); test: TOR1A wild-type binding on microarray – cell lysate, small-molecule microarray, lysate, 635/667 nm, primary screen (AID 1149); details: COS7 hTOR1A-WT lysate, 635 nm fluorescence, higher = more signal
Torsin-1A (Homo sapiens), sequence (O14656 whole entry, looked up): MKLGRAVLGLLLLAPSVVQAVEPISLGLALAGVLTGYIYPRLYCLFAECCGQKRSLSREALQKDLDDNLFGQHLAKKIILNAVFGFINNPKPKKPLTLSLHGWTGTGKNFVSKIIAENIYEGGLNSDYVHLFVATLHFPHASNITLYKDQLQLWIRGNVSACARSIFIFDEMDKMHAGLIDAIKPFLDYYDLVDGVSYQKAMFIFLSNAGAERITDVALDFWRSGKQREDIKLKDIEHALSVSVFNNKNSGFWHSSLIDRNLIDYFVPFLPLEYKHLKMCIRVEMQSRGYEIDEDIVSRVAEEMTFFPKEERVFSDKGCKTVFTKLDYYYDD

Torsin-1A (Homo sapiens) [9] = target: Torsin-1A (Homo sapiens) (UniProt O14656); test: torsin A mutant lysate binding on microarrays – cell lysate, small-molecule microarray, COS7 lysate, 635/667 nm fluorescence, primary screen (AID 1150); details: COS7 hTOR1A mutant lysate, 635 nm fluorescence, higher = more signal;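 also: score pools 667 nm emission and signal to noise measuring lysate protein binding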
[10] = system: Sonic hedgehog protein (Shh); test: Sonic hedgehog microarray binding compounds – biochemical, small-molecule microarray, 635/667 nm fluorescence, primary screen (AID 1151); details: 635 nm fluorescence, higher = more signal;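 also: Shh protein binding to compounds spotted on small-molecule microarray slides; score combines spot fluorescence intensity with signal-to-noise across triplicate slides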
[11] = optical density shifts of acrAB sulA E. coli – strain DRC41, OD650, 48 h, E. coli filamentation inducer project, primary screen (AID 1152); details: higher = more signal, called active from +8 up or from −8 down;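 also: E. coli MC1000 strain DRC41 lacking acrAB efflux pump and sulA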
[12] = probe aLefty1 binding on compound microarray – biochemical, small-molecule microarray, 635/667 nm fluorescence, primary screen (AID 1153); details: higher = more signal;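 also: score merges spot fluorescence with signal-to-noise ratio from the scanned slide images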
[13] = plasmodial surface anion channel blockers, osmotic lysis – cell-based, P. falciparum Indochina, OD700, 1 h, primary screen (AID 1154); details: P. falciparum Indochina infected RBC osmotic lysis, higher = more signal, called active from +8 up or from −8 down
[14] = plasmodial surface anion channel blockers, osmotic lysis – cell-based, P. falciparum Indochina, OD700, 2 h, primary screen (AID 1155);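 also: lysis reports solute entry through the parasite surface anion channel PSAC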; details: P. falciparum Indochina infected erythrocytes, higher = more signal, called active from +8 up or from −8 down
[15] = changes in parasitized red cell lysis, either direction – P. falciparum Indochina, OD700, 3 h, PSAC antagonist project, primary screen (AID 1156); details: P. falciparum-infected erythrocytes, osmotic lysis, higher = more signal, called active from +8 up or from −8 down
[16] = plasmodial surface anion channel blockers, osmotic lysis – cell-based, P. falciparum Indochina, OD700, 18 h, primary screen (AID 1157); details: P. falciparum Indochina infected erythrocytes, osmotic lysis OD700, 18 h; higher = more signal, called active from +8 up or from −8 down
[17] = S6 kinase pathway phospho-S6 level changes – cell-based, A549, cytoblot, luminescence, serum-stimulated, primary screen (AID 1158); details: 5 h, higher = more signal;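 also: serum-stimulated A549 lung adenocarcinoma cells; signal is phosphorylated S6 detected by cytoblot immunostaining with HRP secondary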
[18] = target: NADPH oxidase 2 (Homo sapiens) (UniProt P04839); test: compounds shifting NOX2 Amplex Red fluorescence – cell-based, HEK293-NOX2, PMA-stimulated, NOX inhibitor project, primary screen (AID 1159); details: 45 min, higher = more signal, called active from +8 up or from −8 down; also: test concentration not given here
NADPH oxidase 2 (Homo sapiens), sequence (P04839 whole entry, looked up): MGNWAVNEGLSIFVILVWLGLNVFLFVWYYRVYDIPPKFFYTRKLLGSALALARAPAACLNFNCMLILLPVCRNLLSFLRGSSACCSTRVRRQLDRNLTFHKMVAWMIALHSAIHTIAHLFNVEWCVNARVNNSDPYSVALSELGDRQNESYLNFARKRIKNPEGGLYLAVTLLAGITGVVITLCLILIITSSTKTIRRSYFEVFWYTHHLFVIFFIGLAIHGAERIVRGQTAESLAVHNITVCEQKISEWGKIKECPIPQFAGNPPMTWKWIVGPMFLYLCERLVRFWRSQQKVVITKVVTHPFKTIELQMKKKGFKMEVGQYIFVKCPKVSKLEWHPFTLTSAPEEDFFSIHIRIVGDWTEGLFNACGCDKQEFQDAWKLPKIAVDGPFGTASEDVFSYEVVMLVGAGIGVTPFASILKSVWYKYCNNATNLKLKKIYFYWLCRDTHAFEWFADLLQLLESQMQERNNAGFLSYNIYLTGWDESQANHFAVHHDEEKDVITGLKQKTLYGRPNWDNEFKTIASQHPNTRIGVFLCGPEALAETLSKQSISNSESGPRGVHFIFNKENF

[19] = target: NADPH oxidase 4 (Homo sapiens) (UniProt Q9NPH5); test: compounds shifting NOX4 Amplex Red fluorescence – cell-based, HEK293-NOX4, tetracycline-induced, NOX inhibitor project, primary screen (AID 1160); details: HEK293-NOX4, Amplex Red H2O2 fluorescence, 45 min; higher = more signal, called active from +8 up or from −8 down
NADPH oxidase 4 (Homo sapiens), sequence (Q9NPH5 whole entry, looked up): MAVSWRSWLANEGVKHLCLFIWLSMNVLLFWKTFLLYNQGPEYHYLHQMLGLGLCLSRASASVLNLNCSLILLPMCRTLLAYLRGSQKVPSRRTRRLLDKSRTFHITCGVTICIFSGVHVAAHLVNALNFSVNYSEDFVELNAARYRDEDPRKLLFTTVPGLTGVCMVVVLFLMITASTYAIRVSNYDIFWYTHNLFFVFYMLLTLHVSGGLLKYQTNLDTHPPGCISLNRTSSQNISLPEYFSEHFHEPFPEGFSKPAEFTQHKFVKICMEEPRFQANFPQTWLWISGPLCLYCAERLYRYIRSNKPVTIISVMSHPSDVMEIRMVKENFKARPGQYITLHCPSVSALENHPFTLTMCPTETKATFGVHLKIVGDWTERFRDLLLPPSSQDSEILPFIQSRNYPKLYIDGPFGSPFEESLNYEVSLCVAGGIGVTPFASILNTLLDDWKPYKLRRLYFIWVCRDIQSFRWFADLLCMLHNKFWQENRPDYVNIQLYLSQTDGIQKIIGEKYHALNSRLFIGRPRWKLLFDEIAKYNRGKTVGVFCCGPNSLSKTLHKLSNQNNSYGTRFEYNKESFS

[20] = target: NADPH oxidase 5 (Homo sapiens) (UniProt Q96PH1); test: compounds shifting NOX5 Amplex Red fluorescence – cell-based, HEK293-NOX5, NOX inhibitor project, primary screen (AID 1161); details: HEK293-NOX5, ionomycin, 45 min, higher = more signal
NADPH oxidase 5 (Homo sapiens), sequence (Q96PH1 whole entry, looked up): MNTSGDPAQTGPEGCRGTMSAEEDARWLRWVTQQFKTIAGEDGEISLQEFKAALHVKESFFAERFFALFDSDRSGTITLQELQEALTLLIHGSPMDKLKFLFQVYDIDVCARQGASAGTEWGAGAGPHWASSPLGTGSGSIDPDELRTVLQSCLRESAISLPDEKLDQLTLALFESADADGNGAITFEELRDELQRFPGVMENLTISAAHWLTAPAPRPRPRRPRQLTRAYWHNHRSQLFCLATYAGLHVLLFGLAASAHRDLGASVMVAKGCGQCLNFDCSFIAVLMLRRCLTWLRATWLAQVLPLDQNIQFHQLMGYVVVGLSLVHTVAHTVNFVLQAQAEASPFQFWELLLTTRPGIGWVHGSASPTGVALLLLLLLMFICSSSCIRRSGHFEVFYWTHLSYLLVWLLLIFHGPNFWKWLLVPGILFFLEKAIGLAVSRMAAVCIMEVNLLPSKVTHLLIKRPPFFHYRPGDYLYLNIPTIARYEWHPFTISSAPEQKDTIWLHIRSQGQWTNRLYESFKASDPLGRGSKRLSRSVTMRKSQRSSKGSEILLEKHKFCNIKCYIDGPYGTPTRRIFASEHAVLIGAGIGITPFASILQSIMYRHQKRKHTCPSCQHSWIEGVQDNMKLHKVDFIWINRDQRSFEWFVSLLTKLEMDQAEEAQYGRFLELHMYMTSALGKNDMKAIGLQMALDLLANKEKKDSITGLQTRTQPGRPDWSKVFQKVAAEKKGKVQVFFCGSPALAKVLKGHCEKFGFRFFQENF

SMILES: COc1ccc(CCNC(=O)[C@@H]2c3ccccc3C(=O)N(Cc3ccccc3C(F)(F)F)[C@H]2c2ccc(CO)cc2)cc1
- composite z-score [1]: -0.189
- z-score [2]: -2.64 (inactive)
- z-score [3]: -0.984 (inactive)
- z-score [4]: -0.295 (inactive)
- z-score [5]: -0.132 (inactive)
- composite z-score [6]: -0.752
- composite z-score [7]: -0.168
- composite z-score (Torsin-1A (Homo sapiens) [8]): -1.27
- composite z-score (Torsin-1A (Homo sapiens) [9]): 0.714
- composite z-score [10]: -0.25
- z-score [11]: 0.163 (inactive)
- composite z-score [12]: -0.144
- z-score [13]: 3.68 (inactive)
- z-score [14]: 0.252 (inactive)
- z-score [15]: 1.73 (inactive)
- z-score [16]: 0.694 (inactive)
- z-score [17]: -0.366
- z-score [18]: -0.536 (inactive)
- z-score [19]: -2.38 (inactive)
- z-score [20]: -3.69

SMILES: C=C(COC)/C(=C/C[C@@H](OC(=O)c1ccncc1)c1cccc(OCCO)c1)c1cc(C(=O)OC)ccc1OC
- composite z-score [1]: 0.996
- z-score [2]: -8.13 (active)
- z-score [3]: -0.0417 (inactive)
- z-score [4]: 23.7 (active)
- z-score [5]: -0.376 (inactive)
- composite z-score [6]: -0.0673
- composite z-score [7]: 0.709
- composite z-score (Torsin-1A (Homo sapiens) [8]): 2.64
- composite z-score (Torsin-1A (Homo sapiens) [9]): 1.49
- composite z-score [10]: 2.11
- z-score [11]: 0.701 (inactive)
- composite z-score [12]: 0.0698
- z-score [13]: 8.82 (active)
- z-score [14]: 4.64 (inactive)
- z-score [15]: -3.3 (inactive)
- z-score [16]: 1.53 (inactive)
- z-score [17]: -0.88
- z-score [18]: -3.02 (inactive)
- z-score [19]: -0.817 (inactive)
- z-score [20]: -1.23

SMILES: Cc1ccc(C(C)CC(O)C2C=CC3C(=O)N(Cc4ccccc4)C(=O)C3N2n2cnnc2)o1 (stereo not given)
- composite z-score [1]: 1.36
- z-score [2]: -0.167 (inactive)
- z-score [3]: 0.928 (inactive)
- z-score [4]: 0.323 (inactive)
- z-score [5]: 1.14 (inactive)
- composite z-score [6]: 0.352
- composite z-score [7]: 1.36
- composite z-score (Torsin-1A (Homo sapiens) [8]): 0.173
- composite z-score (Torsin-1A (Homo sapiens) [9]): 0.663
- composite z-score [10]: -0.265
- z-score [11]: -1.44 (inactive)
- composite z-score [12]: 1.21
- z-score [13]: 2.31 (inactive)
- z-score [14]: 0.793 (inactive)
- z-score [15]: 0.809 (inactive)
- z-score [16]: 0.709 (inactive)
- z-score [17]: -0.63
- z-score [18]: -0.168 (inactive)
- z-score [19]: -1.78 (inactive)
- z-score [20]: -2.17

SMILES: CC(C)C(CO)N1C(=O)[C@@H]2[C@H]3C(=O)OCC=C[C@H]3OC23C=CCN(Cn2nnc4ccccc42)C(=O)[C@@H]13 (stereo not given in full)
- composite z-score [1]: -0.257
- z-score [2]: 0.44 (inactive)
- z-score [3]: 0.0585 (inactive)
- z-score [4]: -0.492 (inactive)
- z-score [5]: -0.0021 (inactive)
- composite z-score [6]: -1.05
- composite z-score [7]: -0.231
- composite z-score (Torsin-1A (Homo sapiens) [8]): -0.957
- composite z-score (Torsin-1A (Homo sapiens) [9]): -2.27
- composite z-score [10]: -1
- z-score [11]: 0.197 (inactive)
- composite z-score [12]: -0.228
- z-score [13]: 0.766 (inactive)
- z-score [14]: 0.123 (inactive)
- z-score [15]: 0.393 (inactive)
- z-score [16]: 0.0882 (inactive)
- z-score [17]: 0.234
- z-score [18]: 0.699 (inactive)
- z-score [19]: 0.247 (inactive)
- z-score [20]: 0.94

SMILES: COc1ccc([Si](C)(C)[C@@H]2[C@@H](CCO)O[C@]3(C(=O)N(Cc4ccccc4)c4ccc(N5CCCCC5=O)cc43)[C@H]2C)cc1
- composite z-score [1]: 0.271
- z-score [2]: -8.08 (active)
- z-score [3]: -0.119 (inactive)
- z-score [4]: 8.84 (active)
- z-score [5]: -0.94 (inactive)
- composite z-score [6]: 0.583
- composite z-score [7]: 0.0446
- composite z-score (Torsin-1A (Homo sapiens) [8]): -0.121
- composite z-score (Torsin-1A (Homo sapiens) [9]): 0.198
- composite z-score [10]: 1.44
- z-score [11]: 2.13 (inactive)
- composite z-score [12]: 0.0984
- z-score [13]: 3.59 (inactive)
- z-score [14]: 1.19 (inactive)
- z-score [15]: -0.121 (inactive)
- z-score [16]: 0.231 (inactive)
- z-score [17]: 0.863
- z-score [18]: -0.421 (inactive)
- z-score [19]: -0.278 (inactive)
- z-score [20]: 1.37

SMILES: CCOC(=O)C[C@H]1[C@H](OC(=O)c2cc3ccccc3oc2=O)[C@@H](NC(=O)c2ccc3ccccc3n2)c2cc(OCCCO)ccc2N1C(=O)c1ccc2ccccc2n1
- composite z-score [1]: 0.27
- z-score [2]: -0.529 (inactive)
- z-score [3]: 0.954 (inactive)
- z-score [4]: 11.8 (active)
- z-score [5]: -1.72 (inactive)
- composite z-score [6]: 0.617
- composite z-score [7]: 0.539
- composite z-score (Torsin-1A (Homo sapiens) [8]): 0.916
- composite z-score (Torsin-1A (Homo sapiens) [9]): 0.378
- composite z-score [10]: 1.46
- z-score [11]: 1.03 (inactive)
- composite z-score [12]: 0.174
- z-score [13]: 10.8 (active)
- z-score [14]: 1.56 (inactive)
- z-score [15]: 1.25 (inactive)
- z-score [16]: 0.647 (inactive)
- z-score [17]: -0.112
- z-score [18]: 0.786 (inactive)
- z-score [19]: 0.715 (inactive)
- z-score [20]: 2.28

SMILES: COC(=O)[C@]1(Cc2ccccc2CN=[N+]=[N-])N=C(c2ccc(OCCCO)cc2)O[C@@H]1c1ccccc1
- composite z-score [1]: -0.311
- z-score [2]: -4.69 (inactive)
- z-score [3]: 0.211 (inactive)
- z-score [4]: 4.85 (inactive)
- z-score [5]: 0.56 (inactive)
- composite z-score [6]: -1.05
- composite z-score [7]: -0.0407
- composite z-score (Torsin-1A (Homo sapiens) [8]): -2.51
- composite z-score (Torsin-1A (Homo sapiens) [9]): -1.33
- composite z-score [10]: -1.19
- z-score [11]: -0.453 (inactive)
- composite z-score [12]: 0.14
- z-score [13]: 27.8 (active)
- z-score [14]: 26.4 (active)
- z-score [15]: -0.232 (inactive)
- z-score [16]: 6.71 (inactive)
- z-score [17]: 0.008
- z-score [18]: -2.2 (inactive)
- z-score [19]: -1.59 (inactive)
- z-score [20]: -2.6

SMILES: COc1ccc([Si](C)(C)[C@@H]2[C@@H](CCO)O[C@]3(C(=O)N(Cc4cccc(N5C(=O)COc6ccccc65)c4)c4ccccc43)[C@H]2C)cc1
- composite z-score [1]: -0.0772
- z-score [2]: -7.12 (inactive)
- z-score [3]: -0.17 (inactive)
- z-score [4]: 6.98 (inactive)
- z-score [5]: 0.586 (inactive)
- composite z-score [6]: 0.428
- composite z-score [7]: 0.0633
- composite z-score (Torsin-1A (Homo sapiens) [8]): -0.277
- composite z-score (Torsin-1A (Homo sapiens) [9]): -0.491
- composite z-score [10]: 0.45
- z-score [11]: 0.111 (inactive)
- composite z-score [12]: 0.139
- z-score [13]: 3.9 (inactive)
- z-score [14]: 3.53 (inactive)
- z-score [15]: 0.797 (inactive)
- z-score [16]: 2.26 (inactive)
- z-score [17]: 0.373
- z-score [18]: 0.416 (inactive)
- z-score [19]: 1.36 (inactive)
- z-score [20]: 1.49
